Hits are enriched below; roughly 19% of the tested compounds scored in any of these assays.
DT40 TDP1 CPT = growth inhibition of DT40 Tdp1-/-;hTDP1 cells with camptothecin (screen for TDP1 inhibitors); Potency, µM (doses to about 46.2 µM), for inactives: at the top dose activity change, negative = growth inhibition, usual class: inhibitors; actives 12% (n = 420,000); chicken DT40 Tdp1-/-;hTDP1 cells + 20 nM CPT, ATP luminescence, 48 h; note: potency is the fitted concentration of half-maximal effect; % is set by controls: 0 for no effect and ±100 for the full control effect; nearly all actives have a fitted effect of over 55% in size
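Chicken DT40 Tdp1-/- cells stably complemented with human TDP1 were seeded at 400 cells/well in medium containing 20 nM camptothecin, exposed to pin-transferred compounds, and grown at 37 °C for at least 48 hr. Viability was read as ATP luminescence.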
MCF10A rereplic = DNA re-replication induction in MCF 10a cells; Potency, µM (titrated, usually from 46.1 µM), inactives show at the top dose activity, positive = re-replication, hits mostly activators; AID 624296; MCF 10A DNA re-replication, Hoechst nuclear intensity, 48 h; actives 2.9% (n = 350,000); note: potency is the fitted concentration of half-maximal effect; % of control where 0% means no effect; nearly all actives have a fitted effect of over 50% in size
DT40 TDP1 no CPT = qHTS for Inhibitors of human tyrosyl-DNA phosphodiesterase 1 (TDP1): qHTS in cells in absence of CPT | DT40 Tdp1-/- hTDP1 cells, no CPT, ATP luminescence, 48 h | Potency, µM (series often up to 46.2 µM), for inactives: at the top dose activity change, negative = growth inhibition, usual class: inhibitors | actives 15% (n = 420,000); note: potency is the fitted concentration of half-maximal effect; % is set by controls: 0 for no effect and ±100 for the full control effect; nearly all actives have a fitted effect of over 55% in size
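Chicken DT40 Tdp1-/- cells stably complemented with human TDP1 were seeded at 400 cells/well with DMSO in place of 20 nM camptothecin. After compound pinning, cells grew at least 48 hr at 37 °C; viability read by CellTiter-Glo luminescence.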
IL1B secr inh = inhibitors of inflammasome signaling (IL-1 beta secretion). THP-1 LPS/ATP IL-1B secretion, AlphaLISA, 16 h; stronger effect = lower value. activity change, % at 57.5 µM. actives 4.7% (n = 360,000). AID 743279; in the data active = activity change below about -50%; inconclusive = mostly about -30% to -49%; note: % is set by controls: 0 for no effect and ±100 for the full control effect
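Secreted IL-1B measured by AlphaLISA bead assay after 16 h compound exposure of THP-1 cells; compounds (final up to 57.5 uM) added 1 h before LPS (250 ng/mL) and ATP (1.25 mM) stimulation; lower signal means less secretion.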
SW480 rereplic = DNA re-replication induction in SW480 cells; SW480 DNA re-replication, Hoechst DNA content imaging, 48 h; Potency, µM (series often up to 46.1 µM), without a hit: top-dose re-replication activation, usual class: activators; actives 1.8% (n = 340,000); note: potency is the fitted concentration of half-maximal effect; % of control where 0% means no effect; nearly all actives have a fitted effect of over 55% in size
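Quantitative HTS format with DMSO vehicle controls; 48 hr drug incubation at 37 C, then 40 min Hoechst staining and scanning imager measurement at 405 nm excitation.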
Chronic BCR inh = inhibitors of chronic active B-cell receptor signaling; ABC-DLBCL IkBa-CBG/CBR reporter, luminescence ratio, 4 h; Potency, µM (top dose mostly 46.1 µM), for inactives: at the highest dose activity change, negative = inhibition, hits mostly inhibitors; actives 0.05% (n = 340,000); AID 493014; active = well fitted inhibition curve with a large enough effect in the signal ratio, with a control signal flat, not every such curve was filed as active; inconclusive = small, poorly fitted or top-dose-only effect, or effect the other way, or a change in a side signal; the % refers to the signal ratio;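 note: potency is the fitted concentration of half-maximal effect; plate controls were basal doxycycline-induced cells for no effect and cells given 10 µM MG132 for full effect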
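TMD8 ABC-DLBCL cells carrying doxycycline-inducible green luciferase fused to IkappaBalpha plus unfused red luciferase were exposed to compounds (up to 46 uM) for 4 hrs at 37C. Activity came from the overlap-corrected green/red luminescence ratio.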
Active calls of the source: *; ? = inconclusive; / = no result shown. Unless noted, calls come from the whole dose curve; as a rule, active = well fitted curve in the direction sought with a large enough effect; inconclusive = small, poorly fitted or top-dose-only effect, or another doubt; inactive = no such curve, though single readings can be large; an effect the other way counts as inactive or inconclusive.

SMILES	DT40 TDP1 CPT	MCF10A rereplic	DT40 TDP1 no CPT	IL1B secr inh	SW480 rereplic	Chronic BCR inh
CCNC(=O)c1nn(-c2ccccc2C)nc1CO	11%	/	-1%	/	/	/
COc1ccc2[nH]cc(S(=O)(=O)c3ccc(C)c(C)c3)c(=O)c2c1	-13%	/	-20%	/	/	/
Cc1[nH]n(-c2ccccc2)c(=O)c1/C=N/N1CCOCC1	-14%	4%	-1%	13	-6%	?
CC(C)CCNC(=O)c1cccc(Nc2nc3ccccc3n3nnnc23)c1	21µM*	/	18µM*	/	/	/
COC(=O)c1ccc(NC(=O)CC2C(=O)N(c3ccccc3)C(=O)N2Cc2cccs2)cc1 (configuration not stated)	16µM*	/	18µM*	/	/	6%
CCSc1nnc(NC(=O)C2CCN(C(=O)c3ccco3)CC2)s1	-8%	/	-9%	/	/	/
Cc1cccc(-c2nc(CCNC(=O)Cc3ccc(F)cc3)cs2)c1	?	/	23µM*	/	/	/
CC(=O)Nc1ccc(NC(=O)c2csc([C@@H]3C[C@H](O)[C@@H](CO)O3)n2)cc1	-14%	/	-11%	34	/	/
CNc1ccccc1C(=O)OC(C)C(=O)Nc1ccc(Cl)cn1 (configuration not stated)	?	?	?	-75*	?	?
O=C(NCc1ccccc1)C(c1ccccc1)n1c(=O)c(-c2cc3ccccc3[nH]2)nc2ccccc21 (configuration not stated)	?	/	21µM*	16	/	/
COc1cc2c(cc1[N+](=O)[O-])-c1ccccc1C2	-15%	2%	-13%	-12	?	/
Cc1cccc(NC(=O)c2ccc([N+](=O)[O-])o2)c1C	?	13µM*	?	-89*	7.3µM*	17%
CCOC(=O)c1ccc(NC(=O)CCc2nc3cccnc3n2Cc2cccs2)cc1	?	/	18µM*	/	/	/
COc1cccc(CN2CCC2(C)C(=O)Nc2ccc(C)c(O)c2)c1F (configuration not stated)	12µM*	/	12µM*	-52*	/	/
CN1CCN(CC(=O)N2N=C(c3cccs3)CC2c2ccco2)CC1 (configuration not stated)	-8%	-2%	-7%	13	-40%	0%
Cc1cccc(Cc2c(C)nc3nc(SCC(=O)NC4CCCCC4)nn3c2C)c1	-29%	/	-4%	/	/	/
CCN1CCN(CCNC(=O)CCc2c(C)c3c(C)nn(-c4ccccc4)c3n(C)c2=O)CC1	?	14%	?	-61*	?	17%
O=C(Nc1nc2ccc(F)cc2s1)c1ccc([N+](=O)[O-])o1	6.5µM*	/	7.3µM*	-101*	/	/
C[C@@H]1CNC(=O)c2c(C(=O)N[C@H](C)c3ccccc3)ncn21	15%	/	-16%	22	/	/
CCCCNC(=O)CSc1nc(Cc2ccccc2)nc2ccccc12	?	?	?	-2	1%	?
C=CCc1cccc(/C=N/NC(=O)C(C)Nc2cccc(C)c2)c1O (configuration not stated)	4.1µM*	7%	2.9µM*	35	3.3µM*	?

Screening data as filed in PubChem.
